SRC2 inh = human SRC2 (NCOA2) inhibition; Q15596; HEK293 GAL4-SRC2 luciferase reporter, luminescence; inhibition, % at 9 µM; 370,000 compounds, 0.17% hits; AID 651957;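 active = inhibition above the mean inhibition of all tested compounds plus 3 SD, set per campaign, cut at about 52% in these data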
NCOA1 inh = inhibits human SRC1 coactivator; AID 588354; 360,000 compounds, 0.12% hits; Q15788; inhibition, % at 3.6 µM; HEK293 GAL4-SRC1 luciferase reporter, luminescence;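 active = inhibition above the campaign mean plus 3 SD, with each screening campaign given its own cutoff, cut at about 60% in these data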
NR2F2 inh = NR2F2 (human) inhibition, primary screen; AID 686940; inhibition, % at 8.6 µM; P24468; HEK293T NGFI-A luciferase reporter, luminescence; 370,000 compounds, 0.7% hits;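 active = inhibition above a per-plate cutoff, mean inhibition of test wells between control levels plus 3 SD, cut at about 38% in these data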;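 also: cells cotransfected with COUP-TFII expression vector driving the NGFI-A reporter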
Efflux pump inh = blocks antifungal efflux pumps in multiplex yeast assay; S. cerevisiae Candida pump triplex, Nile Red efflux; inhibition, % at 10 µM; 330,000 compounds, 0.44% hits; AID 485275;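 active = plate passing quality check with inhibition over a set limit, or well fluorescence over plate mean plus 4 SD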;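 also: Nile Red retained in pooled yeast measured as flow cytometry median fluorescence; higher means more Nile Red kept so more efflux inhibition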
NCOA3 inh = inhibits human SRC3 coactivator. Q9Y6Q9. HEK293 GAL4-SRC3 luciferase reporter, luminescence. inhibition, % at 3.6 µM. 360,000 compounds, 0.17% hits. AID 588352;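 active = inhibition above a per-campaign cutoff, the mean of all compounds plus 3 SD, cut at about 60% in these data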;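 also: higher means less SRC3-driven luciferase light from the GAL4 reporter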
NR5A2 inv ag = suppresses constitutive activity of human LRH-1; HEK293T StAR-luciferase reporter, LRH-1 transfected, 24 h; inhibition, % at 3.6 µM; 360,000 compounds, 0.13% hits;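 active = inhibition above the mean inhibition of all tested compounds plus 3 SD, cut at about 73% in these data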
Large screens that a line does not name were inactive. Shown are actives, neighbours in structure and some others; about 1.2% of the full set was active somewhere.

CC(=O)C1=C(c2ccc(Br)cc2)C(=O)c2ccccc2C1=O	SRC2 inh 70, NCOA1 inh 91, NR2F2 inh 71, NCOA3 inh 92, NR5A2 inv ag 85
COc1ccccc1C=CC(=O)C=Cc1ccccc1OC	NR2F2 inh 50 (no result: Efflux pump inh)
CCOC(=O)N=Nc1c2ccccc2c2nc3no[nH]c3nc12	NCOA3 inh 89 (no result: Efflux pump inh)
CCNC(=O)C1(C)CCCN(C(=O)c2ccc3sccc3c2)C1 (centres undefined)	none (no result: Efflux pump inh)
O=C1CC(=O)OC(c2ccc([N+](=O)[O-])cc2)O1	NCOA3 inh 78 (no result: SRC2 inh, NR2F2 inh, Efflux pump inh)
CCOc1ccc(-n2c(C)c(C(=O)OC)c3cc(O)ccc32)cc1	none
COc1cc(-c2nnc(-c3cc(-c4ccccc4)nc4ccccc34)o2)cc(OC)c1OC	SRC2 inh 94 (no result: Efflux pump inh)
Cc1c2cc(O)c(=O)cc-2oc2cc(O)c(O)cc12	Efflux pump inh 1.0
C=CC(=O)Nc1cccc(Nc2nc(N[C@H]3CC[C@H](N(C)C)CC3)nc3c2ncn3C(C)C)c1	NCOA1 inh 88, NCOA3 inh 87, NR5A2 inv ag 98 (no result: SRC2 inh, NR2F2 inh, Efflux pump inh)
CCCCN(C(=O)NC(=O)Nc1ccc(C)cn1)S(C)(=O)=O	none
Cc1ccc(C)c(C(=O)CN2C(=O)c3ccccc3S2(=O)=O)c1	none
COc1ccccc1-c1cc2nc(C)c(CCC(=O)NCc3ccc(F)cc3)c(C)n2n1	none
O=C(CCl)N1N=C(c2cccs2)CC1c1ccco1 (centres undefined)	SRC2 inh 60
Brc1ccc(N/N=C(/N=Nc2nn[nH]n2)c2ccccc2)cc1	NCOA3 inh 63
Cc1ccc(-c2cc(C(=O)NCCCN3CCOCC3)no2)cc1	SRC2 inh 56
CN(C)CC1CCC/C(=C\c2ccc(OC(=O)c3ccc(Cl)cc3)cc2)C1=O (centres undefined)	NCOA1 inh 67 (no result: Efflux pump inh)
O=C1c2c(O)ccc(O)c2C(=O)c2c(NCCNCCO)ccc(NCCNCCO)c21	NCOA1 inh 65
Cc1ccc(S(=O)(=O)Nc2cccnc2)c(C)c1C	none
O=C(C1=C[C@@H](c2ccc(Br)cc2)C[C@@H](OCCCCO)O1)N1CCOCC1	none
C=C1C(=O)OC2CC1C(O)CC(C)=CCCC(C)=CC(O)CC2C (centres undefined)	NR2F2 inh 47 (no result: Efflux pump inh)
CCOC(=O)N(C)[C@H]1C[C@H]2c3cc(-c4ccccc4C)ccc3CCN2C[C@H]1[C@H](C)O	NR2F2 inh 61 (no result: NCOA1 inh, Efflux pump inh, NCOA3 inh, NR5A2 inv ag)
COc1cc(/C=C2\SC(=Nc3ccccc3)NC2=O)cc(Cl)c1O	none
Cn1c(=O)n(C)c2cc([N+](=O)[O-])c(N3CCN(C(=O)c4ccccc4Br)CC3)cc21	none
CC1SC(c2cccc(Cl)c2)NC1=O (centres undefined)	none
COc1ccc(-c2nc3ccccc3c(=O)n2CCCn2ccnc2)cc1	none
Cc1nc2c(O)c3c(c(O)c2nc1C)C1C=CC3CC1	SRC2 inh 62, NCOA1 inh 89, NCOA3 inh 91, NR5A2 inv ag 95 (no result: Efflux pump inh)
Cc1ccc(NC(=O)c2ccncc2)cc1S(=O)(=O)N(C)C	none
O=C(O)CCCCCNS(=O)(=O)c1ccc2c3c(cccc13)C(=O)N2	none
Cc1ccccc1NC1=C/C(=N\S(=O)(=O)c2cccs2)c2ccccc2C1=O	NCOA1 inh 80, NCOA3 inh 88
CCOc1ccc(S(=O)(=O)N2CCN(C(=O)c3cccnc3)CC2)cc1	none
CSC1=NC(C)(C)C=C(/C=C/c2c(Cl)cccc2Cl)N1	none
COc1ccc(C)c(-n2c(=O)n(Cc3ccccc3)c(=O)c3[nH]cnc32)c1	none
O=C(O)C1CCCN1c1nc(-c2ccc(Cl)c(Cl)c2)cc(C(F)(F)F)n1 (centres undefined)	NCOA3 inh 72, NR5A2 inv ag 92
Cc1cc(N2CCN(c3ccccc3)CC2)n2ncnc2n1	none
Oc1ccccc1N=Nc1nc(-c2ccccc2)c(-c2ccccc2)[nH]1	NCOA1 inh 74, NCOA3 inh 87, NR5A2 inv ag 98
CCN(CC)c1ccc(C(=O)O)cc1	none
OC[C@@H]1CN(Cc2ccc(-c3ccccc3)cc2)C[C@H](n2cnc3c(NCc4ccco4)ncnc32)O1	NR2F2 inh 52 (no result: Efflux pump inh)
O=C1CC(CC(=O)N/N=C/c2ccccc2[N+](=O)[O-])=NN1	none
COc1cc2c(cc1OC)C1(Nc3c-2c(-c2ccccc2)nn3-c2ccccc2)C(=O)Nc2ccccc21 (centres undefined)	Efflux pump inh 1.2
CC(C)(C)c1nnc(N/N=C/c2ccccc2O)n(N)c1=O	NCOA1 inh 70, NCOA3 inh 79
Cc1nc2c(OCc3ccc(C(F)(F)F)cc3)cccn2c1N(C)Cc1cccs1	none (no result: Efflux pump inh)
COc1ccc(Cl)cc1S(=O)(=O)N1CCCC(C(=O)N2CCCC2)C1 (centres undefined)	none
CCCC(=O)N1CCC1(C)C(=O)Nc1ccccn1 (centres undefined)	none (no result: Efflux pump inh)
C/C(=N\NC(=O)Cc1cccn1C)c1ccc2ccccc2c1	none
CC1CC(C)CN(S(=O)(=O)c2ccc(C(=O)NCCCn3ccnc3)cc2)C1 (centres undefined)	NCOA3 inh 62, NR5A2 inv ag 84 (no result: SRC2 inh, NR2F2 inh)
CCOc1ccc(-n2c(C)c(C(C)=O)c3cc(O)ccc32)cc1	NCOA1 inh 61
C[C@H](CO)N1C[C@H](C)[C@@H](CN(C)C(=O)c2ccncc2)OCc2cn(nn2)CCCC1=O	none (no result: NCOA1 inh, Efflux pump inh, NCOA3 inh, NR5A2 inv ag)
CCOC(=O)c1cc(-c2ccccc2)n[nH]1	none
CCCOc1ccc(C(=O)Nc2ccc(N(C)C)cc2)cc1	none
O=C(NN1C(=O)/C(=C/C=C/c2ccco2)SC1=S)c1ccccc1O	Efflux pump inh 2.0
CCn1c(=O)c2ccccc2n(Cc2cccc([N+](=O)[O-])c2)c1=O	none
NNC(=O)c1cc2ccccc2cc1O	SRC2 inh 71, NCOA3 inh 62
CC(=O)n1cc(N(C(=O)CCl)c2ccc([N+](=O)[O-])cc2)c2ccccc21	SRC2 inh 56
O=C1C=CC(=O)N1Cc1ccccc1	NR2F2 inh 61
C/C=C(/C)C(=O)O[C@@H]1Cc2c(ccc3ccc(=O)oc23)OC1(C)C	none
O=C(CCl)NC(Cc1ccccc1)c1ccccc1 (centres undefined)	SRC2 inh 57
Cc1ccc(C2/C(=C(/O)c3ccc(Cl)cc3)C(=O)C(=O)N2CC2CCCO2)o1 (centres undefined)	none
COc1ccccc1NC(=O)Nc1ccc(Cl)c(S(=O)(=O)Nc2ccccc2OC)c1	none

Screening results (PubChem BioAssay)
